CYP2C9 inh = inhibitors of human CYP2C9. CYP2C9 Supersomes, luciferin-H conversion, luminescence. inhibition, % at 5 µM. 96,000 tested, 20% active. AID 777;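 active means blocking of liver enzyme CYP2C9 beyond about 50% at 5 µM, limit read from the data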
Target sequence (P11712 whole entry, looked up): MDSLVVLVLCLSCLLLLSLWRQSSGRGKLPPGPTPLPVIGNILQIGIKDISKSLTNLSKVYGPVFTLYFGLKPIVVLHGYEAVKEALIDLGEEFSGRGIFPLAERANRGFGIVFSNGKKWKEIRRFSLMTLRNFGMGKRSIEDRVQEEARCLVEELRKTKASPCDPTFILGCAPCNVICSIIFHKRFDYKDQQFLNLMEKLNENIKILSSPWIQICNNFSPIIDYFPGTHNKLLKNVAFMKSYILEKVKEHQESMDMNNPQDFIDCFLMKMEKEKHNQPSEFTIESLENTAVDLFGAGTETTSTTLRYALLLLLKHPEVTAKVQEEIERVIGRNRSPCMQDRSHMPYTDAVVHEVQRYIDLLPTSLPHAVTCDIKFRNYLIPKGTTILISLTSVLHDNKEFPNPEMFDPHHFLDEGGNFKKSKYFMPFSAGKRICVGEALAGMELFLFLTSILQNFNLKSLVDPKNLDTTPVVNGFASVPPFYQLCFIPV
MRP-1 activ = activates MRP-1. H69AR cells + doxorubicin, viability rescue, CellTiter-Glo. AID 799. 140,000 tested, 0.61% active. viability increase, % at 10 µM;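 active means viability gain under doxorubicin at or above a set limit, the compound median plus 3 SD, cut at about 4.7% in these data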;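 further: MRP-1 overexpressing cells given doxorubicin 25 µM after compound pretreatment; 18-22 h compound pretreatment then 72 h with doxorubicin before readout; 0% = doxorubicin-only wells and 100% = vehicle-treated cells without doxorubicin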
MRP resist rev = MRP-mediated drug resistance reversal; H69AR cells + 2 uM doxorubicin, CellTiter-Glo, 72 h; differential viability (reversal), % at 10 µM; 85,000 tested, 0.04% active; AID 602;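 active means viability drop by adding the cancer drug above about 55%, with treated viability meeting a 40% cutoff, limit read from the data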;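 further: viability without doxorubicin minus viability with 2 µM doxorubicin for each compound; larger differential means the compound sensitizes cells more to doxorubicin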
CYP2C9 activ = increases human cytochrome P450 2C9 activity. 96,000 tested, 1.4% active. activation factor at 5 µM. recombinant CYP2C9, luciferin-H conversion, luminescence; hits give high values; factor 1 = untreated enzyme, 0 = blocked. P11712;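 active means activation factor of 2 or more for CYP2C9 at a 5 µM dose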;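 further: 0 = sulfaphenazole-blocked wells and 1 = vehicle-only wells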
CYP2C19 act = cytochrome P450 2C19 (human) activation; recombinant CYP2C19, luciferin-H EGE luminescence; hits give high values; 0 = fully inhibited enzyme, 1 = untreated enzyme; activation factor at 5 µM; P33261; 96,000 tested, under 10 active; AID 1025;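 active means activation factor of at least 2 at 5 µM in the primary screen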;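 further: 0 = wells with 2.5 mM tranylcypromine and 1 = vehicle-only wells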
CYP2C19 inhib = inhibitors of human CYP2C19; P33261; CYP2C19 Supersomes, luciferin-H EGE luminescence, 30 min; inhibition, % at 5 µM; 96,000 tested, 21% active;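 active means CYP2C19 inhibition above a set limit at 5 µM in the primary screen, cut at about 50% in these data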;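 further: plate controls were negative control wells for no effect and 2.5 mM tranylcypromine positive control for full effect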
Active calls of the source: *; . = no result given. Most compounds without a hit are left out; they make up all but 21% or so of the library.

SMILES	CYP2C9 inh	MRP-1 activ	MRP resist rev	CYP2C9 activ	CYP2C19 act	CYP2C19 inhib
COc1ccccc1N1CCN(C(=O)c2cc(-c3ccc(Cl)cc3)on2)CC1	14	1	-10	0.9	0.9	5
CCOc1ccc(CC(=NCCc2ccccc2)C2=C(O)CC(C)(C)CC2=O)cc1OCC	.	-2	.	.	.	.
Clc1cccc(-c2cc3nc4c(c(N5CCOCC5)n3n2)CCCC4)c1	89*	-2	-5	0.1	0.3	70*
COc1cc(S(=O)(=O)N2CCN(C)CC2)ccc1Cl	.	-2	16	.	.	.
COc1cc(/C=C/C(=O)OCC(=O)NCC2CCCO2)ccc1OCC#N (configuration not stated)	.	-2	.	.	.	.
CCOCCCNC(=O)N[C@@H](Cc1ccccc1)C(=O)OC	-17	0	-23	1.2	1	-1
O=C(N/N=C/c1ccc2c(c1)OCO2)c1ccc(Br)o1	.	3	.	.	.	.
CC(Cc1cccs1)NC(=O)Nc1ccc(F)cc1 (configuration not stated)	47	0	13	0.5	0.1	87*
CCN(CC(=O)Nc1ccc2c(c1)OCCO2)S(=O)(=O)c1ccc(C)cc1	76*	-1	-18	0.2	0.8	24
Cn1c(=O)c2c(nc(N3CCN(Cc4ccccc4)CC3)n2CC(=O)c2ccccc2)n(C)c1=O	.	.	5	.	.	.
S=C1NCCc2ccc(Cl)cc2C1c1ccccc1 (configuration not stated)	.	-4	19	.	.	.
COc1ccc2c(CC#N)c[nH]c2c1	-10	0	-10	1.1	0.8	20
COc1ccc(NC(=O)CSc2nc3sc(C)c(C)c3c(=O)n2Cc2ccco2)cc1	79*	-3	3	0.2	0.4	62*
COc1ccc(C)cc1S(=O)(=O)N1CCCCC1	.	-2	-9	.	.	.
CN(C)c1ccc(C(=O)c2ccccc2C(=O)O)c(O)c1	2	-3	13	1	1.1	-9
Cc1onc(-c2ccccc2)c1C(=O)Nc1ccc2c(c1)OCCO2	24	0	9	0.8	0.7	30
CCOC(=O)N1CCN(C(=O)CSCC(=O)Nc2nc(-c3ccccc3)cs2)CC1	.	-1	10	.	.	.
O=C(CCSc1nc(-c2ccco2)cc(C(F)(F)F)n1)N1CCCc2ccccc21	92*	-3	-5	0.1	0	96*
CC(C)CC(=O)Nc1cccc(C(=O)Nc2ccccc2C(=O)O)c1	74*	-1	8	0.3	0.9	7
COc1ccc(CCNC(=O)C(=O)NCCOc2ccccc2)cc1OC	.	3	.	.	.	.
Nc1nc(-c2cccc(Br)c2)cs1	0	-1	13	1	0.4	64*
Nc1nc(-c2ccccc2)cs1	-6	-1	-1	1.1	1	4
CCOC(=O)C1CCCN(c2c(N3CCN(c4cccc(Cl)c4)CC3)c(=O)c2=O)C1 (configuration not stated)	.	.	0	.	.	.
O=C(CCCn1c(=O)oc2ccccc21)N1CCc2ccccc2C1	-1	-4	1	1	0.2	75*
COc1ccc(OC)c(NC(=O)CCN2CCN(c3ccccc3F)CC2)c1	60*	-1	-7	0.4	0.2	77*
Cc1cc(Nc2ccccc2)nn1C(=O)c1ccc(Cl)cc1	55*	-1	11	0.5	1.1	-10
CCOC(=O)c1c(C)[nH]c(C)c1C(=O)COC(=O)C1CCCN1S(=O)(=O)c1ccccc1F (configuration not stated)	95*	0	4	0.1	0	100*

Screening results deposited in PubChem BioAssay by several laboratories.
